Measured values published in PubChem BioAssay (NCATS).
Records with an inconclusive call do not appear. Values without a mark were called inactive. The call rests on the fitted dose curve; in most records, active means well fitted inhibition curve with a large enough effect; inconclusive means small, poorly fitted or top-dose-only effect, or effect the other way; inactive means flat fitted curve, though single readings scatter. Bridge positions count the residues as written; N and C are the ends. Square brackets hold non-standard residues; d marks the D form. Peptide text beside a SMILES is read from it. hArg = N=C(N)NCCCC[C@H](N)C(=O)O; Mpa = O=C(O)CCS

Biological target: ATP-dependent 6-phosphofructokinase (Trypanosoma brucei brucei) (UniProt O15648)
Experiment: qHTS Assay to Find Inhibitors of T. brucei phosphofructokinase: hit validation (AID 492961);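 further: luminescence reports ADP formed as PFK phosphorylates fructose-6-phosphate with ATP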
Details: T. brucei PFK, ADP-Glo luminescence; series mostly up to 51.4 µM; activity change, negative = inhibition: at the top concentration
Method in brief: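 Measures ADP output of PFK (1.25 nM) at 0.1 mM ATP, 0.5 mM F6P, pH 8.0 TEA buffer with 5 mM MgCl2. No-enzyme wells define full inhibition; uninhibited enzyme wells define zero.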
On the % scale 0 is the no-effect control and ±100 the full control effect.

Chain of ATP-dependent 6-phosphofructokinase (Trypanosoma brucei brucei) (O15648 whole entry, looked up): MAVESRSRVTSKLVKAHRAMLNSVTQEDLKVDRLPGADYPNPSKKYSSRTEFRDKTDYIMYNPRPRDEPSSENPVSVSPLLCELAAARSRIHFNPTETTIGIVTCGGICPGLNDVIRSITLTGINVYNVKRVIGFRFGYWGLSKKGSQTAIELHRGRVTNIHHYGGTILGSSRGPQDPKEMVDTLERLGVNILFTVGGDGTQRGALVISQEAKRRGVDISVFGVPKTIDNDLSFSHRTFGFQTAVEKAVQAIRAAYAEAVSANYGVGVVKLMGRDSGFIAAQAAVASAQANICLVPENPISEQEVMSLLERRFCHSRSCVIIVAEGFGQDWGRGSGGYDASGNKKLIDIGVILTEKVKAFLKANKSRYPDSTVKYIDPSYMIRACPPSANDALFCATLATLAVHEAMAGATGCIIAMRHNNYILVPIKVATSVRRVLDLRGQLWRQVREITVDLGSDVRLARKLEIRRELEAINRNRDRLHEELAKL

Going from N#Cc1nn(-c2c(Cl)cc(C(F)(F)F)cc2Cl)c(N)c1S(=O)C(F)(F)F (configuration not stated) to O=C(NC(=O)c1c(F)cccc1F)Nc1cc(Cl)c(OC(F)(F)C(F)C(F)(F)F)cc1Cl (configuration not stated), the “activity change, negative = inhibition” value rises from -3.76% to 5.13%.

Compared with COP(=O)(OC)OC=C(Cl)Cl, Cc1c(Cl)c(=O)oc2cc(OP(=O)(OCCCl)OCCCl)ccc12 is higher in “activity change, negative = inhibition” value: -1.97% for the first, 11.6% for the second.

First: CCNc1nc(Cl)nc(NCC)n1
Second: CC(Cc1ccccc1)NCc1ccccc1Cl (configuration not stated)
The “activity change, negative = inhibition” value of the first is higher: 3% for the first, -4.69% for the second.

First: CN1C[C@@H](NS(=O)(=O)N(C)C)C[C@@H]2c3cccc4c3c(cn4C)C[C@H]21
Second: CN1CCc2cc(Cl)c(O)cc2[C@H]2c3ccccc3CC[C@@H]21
The “activity change, negative = inhibition” value of the first is higher: 6.52% for the first, -4.85% for the second.

Compared with CCC1(c2ccccc2)CCC(=O)NC1=O (configuration not stated), CCN(CC)CCOC(=O)C(C)(c1ccccc1)c1ccccc1 is higher in “activity change, negative = inhibition” value: -7.49% for the first, -4.31% for the second.

Going from Cc1ncc2n1-c1ccc(Cl)cc1C(c1ccccc1F)=NC2 to COCC(=O)N(c1c(C)cccc1C)C(C)C(=O)OC (configuration not stated), the “activity change, negative = inhibition” value falls from 2.78% to -2.15%.

Going from CC[C@]1(O)CC[C@H]2[C@@H]3CCC4=CCCC[C@@H]4[C@H]3CC[C@@]21C to C[C@H]1C(=O)O[C@@H]2CCN3CC=C(COC(=O)[C@](C)(O)[C@]1(C)O)[C@H]23, the “activity change, negative = inhibition” value rises from -5.25% to -3.05%.

Compared with CCOC(=O)NC(O)C(Cl)(Cl)Cl (configuration not stated), NC(=O)[C@@H]1CSSCCC(=O)N[C@@H](CCCCN=C(N)N)C(=O)NCC(=O)N[C@@H](CC(=O)O)C(=O)N[C@@H](Cc2c[nH]c3ccccc23)C(=O)N2CCC[C@H]2C(=O)N1 ([Mpa][hArg]GDWPC-NH2; disulfide 1-7) is lower in “activity change, negative = inhibition” value: 2.82% for the first, -17.5% for the second.

In the case of COc1ccc(CN2CCNCC2)c(OC)c1OC, the “activity change, negative = inhibition” value is reported as -0.334% [at 24.3 µM].
